Results reported in the supplement of paper PMC6411743.
± gives the standard deviation of the averaged measurements. Targets with the largest changes are over-represented here; the source holds about 6,200 in all.

Compound: Nc1ncnc2c1ncn2[C@@H]1O[C@H](COP(=O)(O)OP(=O)(O)NP(=O)(O)O)[C@@H](O)[C@H]1O [adenylyl imidodiphosphate]
Test: NP40-soluble protein abundance relative to vehicle (solubility fold change) (ratio); higher = more soluble protein in presence of AMP-PNP
Outline: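 In three independent experiments, Jurkat crude lysate made by Dounce homogenisation was treated for 10 min at room temperature and then 3 min at 37 °C with eight concentrations ranging from 0.1 to 10 mM. It was then solubilised with 0.8% NP40 plus benzonase for 60 min at 4 °C and ultracentrifuged. The supernatant was TMT-labelled for LC-MS/MS, and each value is the fold change against the detergent-processed vehicle for the same replicate, using vsn-normalised intensities.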

UniProt O43290, sequence (O43290 whole entry): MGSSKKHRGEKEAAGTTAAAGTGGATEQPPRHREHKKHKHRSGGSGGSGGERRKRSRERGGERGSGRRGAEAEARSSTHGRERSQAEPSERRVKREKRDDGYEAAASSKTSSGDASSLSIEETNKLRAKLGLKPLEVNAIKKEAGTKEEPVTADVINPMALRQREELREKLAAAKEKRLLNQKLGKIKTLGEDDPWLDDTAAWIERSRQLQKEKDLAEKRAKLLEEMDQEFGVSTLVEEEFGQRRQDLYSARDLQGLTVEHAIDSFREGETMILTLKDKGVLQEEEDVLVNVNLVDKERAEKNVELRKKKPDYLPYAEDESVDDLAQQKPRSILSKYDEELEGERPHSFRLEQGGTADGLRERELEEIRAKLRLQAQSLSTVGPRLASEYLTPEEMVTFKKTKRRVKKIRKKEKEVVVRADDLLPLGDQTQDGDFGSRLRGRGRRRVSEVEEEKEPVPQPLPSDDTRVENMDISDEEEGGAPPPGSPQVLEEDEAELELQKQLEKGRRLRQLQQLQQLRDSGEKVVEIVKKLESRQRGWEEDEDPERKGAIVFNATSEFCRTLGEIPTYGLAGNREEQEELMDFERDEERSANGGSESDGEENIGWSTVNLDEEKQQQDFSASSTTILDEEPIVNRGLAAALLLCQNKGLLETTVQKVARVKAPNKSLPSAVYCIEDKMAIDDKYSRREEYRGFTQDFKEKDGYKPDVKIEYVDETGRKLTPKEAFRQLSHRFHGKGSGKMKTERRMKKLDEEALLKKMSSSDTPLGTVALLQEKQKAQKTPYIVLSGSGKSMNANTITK
UniProt O43242, sequence (O43242 whole entry): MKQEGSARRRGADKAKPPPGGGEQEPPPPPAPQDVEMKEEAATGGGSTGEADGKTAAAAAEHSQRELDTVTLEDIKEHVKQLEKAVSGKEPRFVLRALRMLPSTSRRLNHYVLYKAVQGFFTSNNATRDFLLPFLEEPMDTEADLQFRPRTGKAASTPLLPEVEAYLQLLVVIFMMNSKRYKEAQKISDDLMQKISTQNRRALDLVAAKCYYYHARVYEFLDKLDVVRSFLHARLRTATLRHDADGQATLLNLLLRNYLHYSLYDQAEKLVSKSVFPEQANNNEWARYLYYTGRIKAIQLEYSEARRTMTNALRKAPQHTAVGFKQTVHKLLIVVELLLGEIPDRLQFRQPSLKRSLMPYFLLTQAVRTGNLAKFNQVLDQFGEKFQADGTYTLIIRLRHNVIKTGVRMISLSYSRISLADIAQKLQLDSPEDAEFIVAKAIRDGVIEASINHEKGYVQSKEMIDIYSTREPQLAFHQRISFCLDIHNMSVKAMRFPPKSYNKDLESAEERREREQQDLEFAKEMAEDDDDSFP
UniProt Q9HCU9, sequence (Q9HCU9 whole entry, one chain of several): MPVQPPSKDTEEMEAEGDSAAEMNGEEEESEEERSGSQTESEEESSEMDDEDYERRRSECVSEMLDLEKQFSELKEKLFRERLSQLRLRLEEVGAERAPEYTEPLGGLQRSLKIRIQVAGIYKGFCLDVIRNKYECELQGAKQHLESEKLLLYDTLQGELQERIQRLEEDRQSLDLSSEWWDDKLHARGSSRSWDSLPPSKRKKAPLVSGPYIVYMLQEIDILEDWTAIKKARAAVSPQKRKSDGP
UniProt Q9Y618, sequence (Q9Y618 whole entry, one chain of several): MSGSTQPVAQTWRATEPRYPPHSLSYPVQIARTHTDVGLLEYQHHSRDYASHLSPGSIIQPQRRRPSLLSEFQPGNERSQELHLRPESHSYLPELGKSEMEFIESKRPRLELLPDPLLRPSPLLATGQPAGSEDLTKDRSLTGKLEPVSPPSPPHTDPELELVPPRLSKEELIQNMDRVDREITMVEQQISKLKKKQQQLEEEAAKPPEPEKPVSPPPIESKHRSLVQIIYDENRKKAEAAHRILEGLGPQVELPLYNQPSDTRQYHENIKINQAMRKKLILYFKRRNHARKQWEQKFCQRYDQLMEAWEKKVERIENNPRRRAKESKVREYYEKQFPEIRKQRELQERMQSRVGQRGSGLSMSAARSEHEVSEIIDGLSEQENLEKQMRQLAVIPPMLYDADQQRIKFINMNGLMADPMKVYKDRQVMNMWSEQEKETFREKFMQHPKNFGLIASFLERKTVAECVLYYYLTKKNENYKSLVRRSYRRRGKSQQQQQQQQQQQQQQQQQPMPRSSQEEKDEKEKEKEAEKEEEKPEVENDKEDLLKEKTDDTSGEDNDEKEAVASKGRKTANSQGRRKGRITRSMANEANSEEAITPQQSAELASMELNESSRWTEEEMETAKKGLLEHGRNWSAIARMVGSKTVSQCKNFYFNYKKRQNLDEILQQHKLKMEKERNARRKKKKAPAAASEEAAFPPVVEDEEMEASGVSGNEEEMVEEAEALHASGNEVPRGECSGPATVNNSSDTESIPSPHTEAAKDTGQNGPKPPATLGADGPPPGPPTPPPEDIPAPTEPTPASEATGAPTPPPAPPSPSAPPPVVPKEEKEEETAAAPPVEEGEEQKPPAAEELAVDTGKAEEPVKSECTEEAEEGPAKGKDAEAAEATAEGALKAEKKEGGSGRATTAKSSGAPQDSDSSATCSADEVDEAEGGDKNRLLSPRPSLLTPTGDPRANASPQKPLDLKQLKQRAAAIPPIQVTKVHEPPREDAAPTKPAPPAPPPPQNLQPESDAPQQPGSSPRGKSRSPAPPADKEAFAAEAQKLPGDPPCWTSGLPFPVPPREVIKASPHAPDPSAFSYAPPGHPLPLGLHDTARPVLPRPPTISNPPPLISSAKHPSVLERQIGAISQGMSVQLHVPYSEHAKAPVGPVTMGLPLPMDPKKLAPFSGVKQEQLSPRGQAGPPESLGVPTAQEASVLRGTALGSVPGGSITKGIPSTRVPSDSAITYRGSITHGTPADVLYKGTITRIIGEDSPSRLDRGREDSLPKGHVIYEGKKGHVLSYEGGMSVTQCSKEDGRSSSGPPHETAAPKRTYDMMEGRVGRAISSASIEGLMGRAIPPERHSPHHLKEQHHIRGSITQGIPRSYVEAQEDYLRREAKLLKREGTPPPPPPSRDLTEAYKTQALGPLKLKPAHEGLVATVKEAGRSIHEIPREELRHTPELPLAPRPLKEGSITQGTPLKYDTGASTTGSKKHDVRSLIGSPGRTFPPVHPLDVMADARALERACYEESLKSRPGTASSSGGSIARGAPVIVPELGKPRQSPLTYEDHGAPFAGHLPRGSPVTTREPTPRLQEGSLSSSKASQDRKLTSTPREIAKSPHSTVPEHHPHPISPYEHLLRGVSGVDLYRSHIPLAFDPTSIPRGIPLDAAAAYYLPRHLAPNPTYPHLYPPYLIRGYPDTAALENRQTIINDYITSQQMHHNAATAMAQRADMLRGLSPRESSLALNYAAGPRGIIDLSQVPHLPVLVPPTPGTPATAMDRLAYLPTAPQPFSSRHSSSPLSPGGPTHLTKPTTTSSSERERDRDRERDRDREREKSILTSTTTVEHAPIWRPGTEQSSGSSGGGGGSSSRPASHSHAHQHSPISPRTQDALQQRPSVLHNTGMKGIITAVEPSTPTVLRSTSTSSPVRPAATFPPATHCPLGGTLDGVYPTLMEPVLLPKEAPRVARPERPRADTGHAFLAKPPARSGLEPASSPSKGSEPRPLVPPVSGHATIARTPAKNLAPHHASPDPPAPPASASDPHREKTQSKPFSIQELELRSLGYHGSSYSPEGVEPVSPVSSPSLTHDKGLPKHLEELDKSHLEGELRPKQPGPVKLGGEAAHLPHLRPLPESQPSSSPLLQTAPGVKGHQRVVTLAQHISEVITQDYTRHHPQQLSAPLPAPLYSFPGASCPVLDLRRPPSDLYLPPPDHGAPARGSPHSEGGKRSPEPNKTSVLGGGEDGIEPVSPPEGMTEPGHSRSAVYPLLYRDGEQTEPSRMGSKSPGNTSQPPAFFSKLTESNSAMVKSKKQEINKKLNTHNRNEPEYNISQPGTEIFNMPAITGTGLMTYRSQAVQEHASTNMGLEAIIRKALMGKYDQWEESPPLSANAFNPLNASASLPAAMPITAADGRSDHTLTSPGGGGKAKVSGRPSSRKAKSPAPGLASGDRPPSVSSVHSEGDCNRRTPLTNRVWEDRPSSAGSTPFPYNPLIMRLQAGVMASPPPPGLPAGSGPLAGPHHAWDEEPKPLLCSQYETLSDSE
UniProt Q13620, sequence (Q13620 whole entry, one chain of several): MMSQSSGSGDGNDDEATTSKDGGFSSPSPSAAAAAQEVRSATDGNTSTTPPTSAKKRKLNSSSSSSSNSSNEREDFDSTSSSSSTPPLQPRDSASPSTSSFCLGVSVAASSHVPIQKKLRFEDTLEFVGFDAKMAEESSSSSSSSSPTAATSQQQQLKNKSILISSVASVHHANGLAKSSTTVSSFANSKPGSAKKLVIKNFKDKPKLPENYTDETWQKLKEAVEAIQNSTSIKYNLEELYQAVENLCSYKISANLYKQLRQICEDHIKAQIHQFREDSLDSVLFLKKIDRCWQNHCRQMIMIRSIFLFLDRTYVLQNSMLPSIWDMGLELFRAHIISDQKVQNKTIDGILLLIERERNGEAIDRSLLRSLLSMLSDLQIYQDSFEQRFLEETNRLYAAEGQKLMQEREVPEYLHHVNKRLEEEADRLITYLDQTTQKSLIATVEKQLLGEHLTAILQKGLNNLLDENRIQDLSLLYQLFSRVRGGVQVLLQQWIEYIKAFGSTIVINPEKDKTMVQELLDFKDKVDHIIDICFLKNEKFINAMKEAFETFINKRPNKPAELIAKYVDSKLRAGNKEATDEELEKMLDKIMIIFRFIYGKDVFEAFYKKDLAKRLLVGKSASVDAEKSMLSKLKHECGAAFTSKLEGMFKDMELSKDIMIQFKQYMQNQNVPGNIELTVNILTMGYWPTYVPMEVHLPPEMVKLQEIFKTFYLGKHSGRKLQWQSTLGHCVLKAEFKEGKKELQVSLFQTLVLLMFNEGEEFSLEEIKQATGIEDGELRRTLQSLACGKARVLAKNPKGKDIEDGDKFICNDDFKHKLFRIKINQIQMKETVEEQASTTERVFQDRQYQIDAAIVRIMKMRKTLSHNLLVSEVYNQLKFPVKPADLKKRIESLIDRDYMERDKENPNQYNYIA

Target	NP40-soluble protein abundance (concentration: 1mM)	NP40-soluble protein abundance (concentration: 2mM)	NP40-soluble protein abundance (concentration: 4mM)	NP40-soluble protein abundance (concentration: 6mM)	NP40-soluble protein abundance (concentration: 8mM)	NP40-soluble protein abundance (concentration: 10mM)
F8W1A0|P36873 (UniProt P36873)	0.983 ± 0.022	0.928 ± 0.056	0.972 ± 0.014	0.985 ± 0.03	0.986 ± 0.021	0.9667 ± 0.0073
UniProt O60508|Q5SRN1	1.03 ± 0.018	1.07 ± 0.029	1.06 ± 0.026	1.09 ± 0.059	1.08 ± 0.044	1.13 ± 0.056
M0QXA7|O95785-3 (UniProt O95785)	1.02 ± 0.031	1.04 ± 0.029	1.06 ± 0.013	1.04 ± 0.034	1.02 ± 0.023	1.07 ± 0.032
C9J2U0|I3L413|P24864|P24864-2|P24864-3 (UniProt P24864)	0.913 ± 0.0092	0.822 ± 0.076	0.935 ± 0.011	0.936 ± 0.032	0.9933 ± 0.0062	0.953 ± 0.07
E7EMP6|Q96FZ2 (UniProt Q96FZ2)	1.06 ± 0.015	1.01 ± 0.032	1.04 ± 0.021	0.9875 ± 0.0043	1.01 ± 0.016	1 ± 0.033
F5H7W8|Q96C57 (UniProt Q96C57)	1.17 ± 0.015	1.26 ± 0.088	1.25 ± 0.058	1.29 ± 0.047	1.34 ± 0.062	1.37 ± 0.12
E7EQN5|P98171|P98171-2 (UniProt P98171)	0.999 ± 0.013	0.997 ± 0.05	1.02 ± 0.032	1.03 ± 0.077	1.01 ± 0.056	1.04 ± 0.023
D6RCD0|Q8NBQ5 (UniProt Q8NBQ5)	0.995 ± 0.031	0.9738 ± 0.0077	1.01 ± 0.047	1.06 ± 0.079	1.04 ± 0.056	1.04 ± 0.064
K4DI93|Q13620-1 (UniProt Q13620)	0.991 ± 0.011	0.936 ± 0.05	0.9972 ± 0.0076	0.992 ± 0.028	1 ± 0.017	0.995 ± 0.024
K7EIU8|Q13485 (UniProt Q13485)	0.986 ± 0.065	0.936 ± 0.062	0.99 ± 0.091	1.04 ± 0.084	1.08 ± 0.08	1.03 ± 0.093
HMGN4 (UniProt O00479)	1.024 ± 0.01	1.01 ± 0.047	1.04 ± 0.056	1.1 ± 0.07	1.08 ± 0.075	1.22 ± 0.076
J3KNF8|O43169 (UniProt O43169)	1.15 ± 0.069	1.34 ± 0.33	1.1 ± 0.049	1.08 ± 0.047	1.03 ± 0.08	1.05 ± 0.054
A0A0A0MQS0|A8MW92|F8W9L8|A8MW92-4 (UniProt A8MW92)	0.995 ± 0.044	1.11 ± 0.088	1.1 ± 0.041	1.15 ± 0.036	1.17 ± 0.081	1.26 ± 0.019
C9JJV1|Q9Y5U2|Q9Y5U2-2|A6NCC9|C9JHT9|E9PME3 (UniProt Q9Y5U2)	1.01 ± 0.013	1.04 ± 0.076	1.01 ± 0.01	0.968 ± 0.047	0.951 ± 0.048	0.968 ± 0.068
PSMD3 (UniProt O43242)	0.909 ± 0.031	0.865 ± 0.055	0.885 ± 0.091	0.906 ± 0.087	0.933 ± 0.11	0.915 ± 0.14
E9PLT2|P17480|P17480-2 (UniProt P17480)	1.08 ± 0.032	1.23 ± 0.06	1.32 ± 0.055	1.47 ± 0.026	1.56 ± 0.027	1.73 ± 0.044

Target	NP40-soluble protein abundance (concentration: 1mM)	NP40-soluble protein abundance (concentration: 2mM)	NP40-soluble protein abundance (concentration: 4mM)	NP40-soluble protein abundance (concentration: 6mM)	NP40-soluble protein abundance (concentration: 8mM)	NP40-soluble protein abundance (concentration: 10mM)
LSM1 (UniProt O15116)	0.913 ± 0.018	0.961 ± 0.041	0.921 ± 0.0096	0.918 ± 0.023	0.907 ± 0.011	0.897 ± 0.024
A0A0A0MTB8|Q8NI36 (UniProt Q8NI36)	1.1 ± 0.06	1.15 ± 0.11	1.37 ± 0.12	1.55 ± 0.11	1.73 ± 0.16	1.78 ± 0.086
UniProt A2RU67	0.9918 ± 0.004	1.03 ± 0.031	1.02 ± 0.021	1 ± 0.019	1 ± 0.017	1.03 ± 0.016
F8W922|Q9H7P6|Q9H7P6-2 (UniProt Q9H7P6)	1.01 ± 0.013	0.98 ± 0.022	0.989 ± 0.02	1.02 ± 0.032	1.02 ± 0.016	1.02 ± 0.013
D6REA0|O75879 (UniProt O75879)	0.962 ± 0.026	0.9665 ± 0.0091	0.968 ± 0.036	1.03 ± 0.028	0.986 ± 0.038	1.003 ± 0.0032
B0QXZ5|O96015 (UniProt O96015)	1 ± 0.02	1.01 ± 0.047	0.983 ± 0.018	0.998 ± 0.021	0.996 ± 0.019	0.9826 ± 0.0082
UniProt O14646|O14646-2	1.07 ± 0.052	1.15 ± 0.023	1.23 ± 0.077	1.33 ± 0.14	1.41 ± 0.11	1.49 ± 0.15
F8VVZ0|P61020 (UniProt P61020)	1.03 ± 0.028	0.993 ± 0.013	1.01 ± 0.024	1.07 ± 0.026	1.08 ± 0.064	1.05 ± 0.018
B0YIW6|P48444 (UniProt P48444)	0.98 ± 0.015	0.931 ± 0.045	0.949 ± 0.01	0.9391 ± 0.0089	0.9554 ± 0.0037	0.921 ± 0.017
C9J0Q5|C9JE98|C9JFD3|Q9Y618|Q9Y618-3|Q9Y618-4|Q9Y618-5 (UniProt Q9Y618)	1.03 ± 0.0079	1.05 ± 0.04	1.03 ± 0.035	0.969 ± 0.057	0.951 ± 0.02	1.01 ± 0.052
H7C5A7|O14734 (UniProt O14734)	0.962 ± 0.017	0.932 ± 0.036	0.956 ± 0.013	0.984 ± 0.061	0.97 ± 0.015	0.961 ± 0.02
SART1 (UniProt O43290)	1.07 ± 0.048	1.12 ± 0.054	1.11 ± 0.034	1.22 ± 0.089	1.26 ± 0.067	1.36 ± 0.081
FAM20B (UniProt O75063)	0.973 ± 0.02	0.993 ± 0.022	0.978 ± 0.024	0.99 ± 0.024	0.963 ± 0.016	1 ± 0.042
H0YLF3|P61769 (UniProt P61769)	0.99 ± 0.055	0.977 ± 0.084	0.923 ± 0.1	0.879 ± 0.15	0.971 ± 0.035	0.917 ± 0.076
E9PJF5|G5E9I4|H0YCF7|Q9HCU9 (UniProt Q9HCU9)	1.03 ± 0.018	1.05 ± 0.04	1.01 ± 0.012	1 ± 0.016	0.989 ± 0.041	1.02 ± 0.051
